This is an account of results in PubChem BioAssay (NCATS).

Values joined by “and” are separate entries in the source; they are usually repeats but may differ in a detail not shown here. Identical values can stand only once.

The assay is described as follows: qHTS drug screen for cell cycle checkpoint inhibitors in PARPi-resistant BRCA-mutant ovarian cancer cell lines. (AID 1963452). The conditions noted are these: PEO1/OlaR viability, CellTiter-Glo luminescence, 96 h; measured here: PEO1 parental Z-AUC; stronger effect = lower value. The procedure, abridged: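 PEO1, PEO4 and PEO1/OlaR ovarian cancer cells, 600 per well, exposed 96 h at 37C to a dilution series. Viability read by CellTiter-Glo luminescence, normalized to DMSO and empty wells; activity summarized as Z-AUC.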
(In qHTS, concentration-response curves come from the screen itself.)
For `COc1cccc(-c2c(C)n(Cc3c(F)cccc3C(F)(F)F)c(=O)n(C[C@H](NCCCC(=O)O)c3ccccc3)c2=O)c1F`, the Z-AUC is 0.714 and 0.439.
`C=C1C[C@H]2C=Nc3cc(OCCCOc4cc5c(cc4OC)C(=O)N4CC(=C)C[C@H]4C=N5)c(OC)cc3C(=O)N2C1`: the Z-AUC was 0.729.
Take `O=C(O)CCNc1cc(N2CCc3ccccc3CC2)nc(-c2cccnc2)n1`: the Z-AUC came to 0.839.
Under `CN1CCN(C(=O)c2ccc(-c3ccc4c(C=O)c(O)ccc4c3)s2)CC1` stands 0.551; under `N=C(N)c1ccc2nc(-c3cc(CC(=O)N[C@@H](CC(=O)O)C(=O)O)cc(-c4cc(S(N)(=O)=O)ccc4O)c3O)[nH]c2c1`, -0.562.
With `C[C@H](Nc1nc(N[C@H](C)C(F)(F)F)nc(-c2cccc(Cl)n2)n1)C(F)(F)F`, the Z-AUC is 0.592.
The figure for `O=C1OC(COc2ccccc2[N+](=O)[O-])CC1Cc1ccccc1` (stereo unspecified) is -0.0369; for `COc1cc2c(cc1OC)CN(CCc1ccc(-n3nnc(-c4cc(OC)c(OC)cc4NC(=O)c4cc(=O)c5ccccc5o4)n3)cc1)CC2` it is 2.17; for `COCCNc1cc(NC(=O)N2CCCc3cc(CN4CCN(C)CC4=O)c(C=O)nc32)ncc1C#N` it is 0.498.
Consider `N#Cc1ccnc(N2C(=O)CC[C@H]2C(=O)N(c2cncc(F)c2)C(C(=O)NC2CC(F)(F)C2)c2ccccc2Cl)c1` (stereo partly specified), for which the Z-AUC stood at 0.937.
Under `CC1(N)CCN(c2cnc(-c3cccc(Cl)c3Cl)c(N)n2)CC1` stands -0.626; under `O=C(O)C[C@H]1CCc2c1[nH]c1ccc(OCc3ccc(C4CCCC4)c(C(F)(F)F)c3)cc21`, 0.981.
Under `CCOc1ccc(Cc2cc([C@@H]3O[C@H](CO)[C@@H](O)[C@H](O)[C@H]3O)ccc2Cl)cc1` stands 1.31; under `COc1cc(C)[nH]c(=O)c1CN1CCc2c(Cl)cc([C@H](OC)C3COC3)c(Cl)c2C1=O`, 0.817.
Turning to `CC[C@@]1(O)C(=O)OCc2c1cc1n(c2=O)Cc2c-1nc1ccccc1c2CCNC(C)C`, the Z-AUC is -2.94.
The figure for `CC1(C)OC2=C(C(=O)c3ccccc3C2=O)[C@H](NCc2ccccc2)[C@@H]1O` is 1.22; for `CN[C@@H](C)C(=O)N[C@H](C(=O)N1CCC[C@H]1C(=O)Nc1sc(-c2ncco2)nc1-c1ccccc1)C1CCCCC1` it is 0.246.
For `O=C(O)c1ccccc1-c1ccc(/C=c2\sc3nc4cc(Br)cnc4n3c2=O)o1`, the Z-AUC is -0.865.
Turning to `O=C(/C=C/c1ccc(/C=C/C(=O)Nc2ccc(C3=NCCN3)cc2)cc1)Nc1ccc(C2=NCCN2)cc1`, the Z-AUC was found to be 0.179.
In the case of `Cc1c(NC(=O)c2cc(C(N)=O)nc3cc(F)ccc23)c(C(F)(F)F)nn1Cc1ccc(C(C)(C)C)cc1`, the Z-AUC was -0.106.
The figure for `COC1CCC(N2C(=O)CNc3ncc(-c4ccc(C(C)(C)O)nc4)nc32)CC1` (stereo unspecified) is 0.788; for `Cc1c(-c2c(-c3ccc(F)o3)sc3ncnc(O[C@@H](Cc4ccccc4OCc4ccnn4CC(F)(F)F)C(=O)O)c23)ccc(OCCN2CCN(C)CC2)c1Cl` it is 0.964.
Under `Cn1cc(-c2nc(N[C@@H]3CCCC[C@@H]3N)c(F)c3c2C(=O)NC3)cn1` stands 0.884.
The figure for `O=C1NC(=O)/C(=C\c2ccc(-c3ccc(F)cc3)o2)S1` is 0.696.
For `CONC(=O)Nc1ccc(-c2sc3c(c2CN(C)Cc2ccccc2)c(=O)n(-c2ccccc2)c(=O)n3Cc2c(F)cccc2F)cc1`, the Z-AUC is -0.886.
Take `Cc1[nH]cnc1CN1CCN(C(=O)N[C@@H](CC(C)C)C(=O)O)[C@@H](Cc2ccccc2)C1=O`: the Z-AUC stood at 0.199.
The figure for `O=C(O)CNC(=O)c1nc(Cl)c2ccccc2c1O` is -0.207.
With `CC(C)(O)c1coc(S(=O)(=O)NC(=O)Nc2c3c(cc4c2CCC4)CCC3)c1`, the Z-AUC is -0.798.
The figure for `Cc1nc(NC(=O)N2CCC[C@H]2C(N)=O)sc1-c1csc(C(C)(C)C)n1` is 0.231.
The figure for `C/C=C1\NC(=O)[C@H]2CSSCC/C=C\[C@H](CC(=O)N[C@H](C(C)C)C(=O)N2)OC(=O)[C@H](C(C)C)NC1=O` is -3.43; for `CC(C)[C@H]1C(=O)N[C@@H](CCCN=C(N)N)C(=O)NCC(=O)N[C@@H](CC(=O)O)C(=O)N[C@H](Cc2ccccc2)C(=O)N1C` it is -1.22.
Under `CC(C)n1c(=O)cc(N[C@@H](C)c2ccccc2)[nH]c1=O` stands 0.859.
Turning to `CSC[C@H]1CN(Cc2c[nH]c3c(N)ncnc23)C[C@@H]1O`, the Z-AUC was found to be 0.706.
The figure for `C=CC(=O)Nc1cccc(Oc2nc(Nc3ccc(N4CCN(C)CC4)c(F)c3)nc3[nH]ccc23)c1` is -0.613.
On to `COCCOC(=O)N1CCN(S(=O)(=O)c2cc(F)c(Oc3ccc(Cl)cc3)c(F)c2)C(C(=O)NO)C1` (stereo unspecified), for which the Z-AUC is -1.23.
Under `COc1nc(N)nc2c1ncn2C1OC(CO)C(O)C1O` (stereo unspecified) stands -0.445.
